This excerpt belongs to a sample that is enriched for hits.
Shiga inhibitor: A qHTS for Small Molecule Inhibitors of Shiga Toxin. Vero cells, Shiga toxin protein synthesis inhibition reporter. inhibition, % at 38.7 µM. actives 9.2% (n = 290,000). AID 2315, 2010; in the data active = inhibition mostly above about 28%, no sharp cut-off; inactive = mostly below about 43%; note: 0% is about no effect
Cycloheximide cs: Cycloheximide Counterscreen for Small Molecule Inhibitors of Shiga Toxin; max response, %; cell reporter, cycloheximide protein synthesis inhibition counterscreen; actives 12% (n = 300,000); in the data active = max response mostly above about 13%, no sharp cut-off; inactive = mostly below about 14%; note: read at 38.3 µM for the half of the compounds with a filed dose; 0% is about no effect
NS1 function inh: qHTS Assay for Inhibitors of Influenza NS1 Protein Function | Potency, µM (highest dose often 46.1 µM), without a hit: top-dose activity, positive = more growth | actives 0.4% (n = 270,000) | AID 2326, 2010; calls by dose curve; note: potency is the fitted concentration of half-maximal effect; actives are rising curves; nearly all actives have a fitted effect of over 50% in size
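Recovery from NS1-induced slow growth read by OD600 in budding yeast switched to galactose assay medium (pH 6.0, -URA) at 1:100 dilution. Compound 23 nl per well; the matching strain lacking NS1 serves as control.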
AmpC inh no detg: qHTS Inhibitors of AmpC Beta-Lactamase (assay without detergent) | Potency, µM (series often up to 57.1 µM), inactives show at the top dose activity change, negative = inhibition, actives largely listed as inhibitors | AmpC nitrocefin hydrolysis, absorbance 480 nm, 0.0001% Triton | AID 485341, 2010 | actives 0.52% (n = 330,000);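 note: potency is the fitted concentration of half-maximal effect; plate controls were no compound for no effect and no enzyme for full effect; nearly all actives have a fitted effect of over 20% in size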
Target sequence (P00811 whole entry, looked up): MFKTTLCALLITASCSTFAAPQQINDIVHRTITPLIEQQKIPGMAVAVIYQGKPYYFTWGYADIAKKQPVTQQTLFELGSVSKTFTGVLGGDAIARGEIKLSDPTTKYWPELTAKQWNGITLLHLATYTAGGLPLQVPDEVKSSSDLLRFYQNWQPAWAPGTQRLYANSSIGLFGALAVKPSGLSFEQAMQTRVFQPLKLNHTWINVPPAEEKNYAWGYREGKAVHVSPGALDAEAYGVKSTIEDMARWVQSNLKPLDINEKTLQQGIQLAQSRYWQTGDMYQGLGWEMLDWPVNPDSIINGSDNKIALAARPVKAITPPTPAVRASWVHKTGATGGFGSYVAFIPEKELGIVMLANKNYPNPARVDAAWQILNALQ
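20 mM phosphate pH 7.0 + 0.01% (detergent screen) or 0.0001% Triton X-100; 5.3 nM AmpC reagent; cpd preinc 15 min RT; nitrocefin (800 uM stock) to start; A480 q20 s × 4 min; Activity was normalised to no-enzyme and no-compound control wells.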
AmpC inh detg: qHTS Inhibitors of AmpC Beta-Lactamase (assay with detergent); AmpC hydrolysis of nitrocefin, absorbance 480 nm, 0.01% Triton; Potency, µM (series often up to 114 µM), for inactives: at the highest dose activity change, negative = inhibition, usual class: inhibitors; actives 0.041% (n = 370,000);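 note: potency is the fitted concentration of half-maximal effect; 0% = no-compound wells and -100% = no-enzyme wells; nearly all actives have a fitted effect of over 25% in size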
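AmpC (5.3 nM in the dispensed reagent) in 20 mM phosphate pH 7.0 with 0.01% (detergent screen) or 0.0001% Triton X-100 was preincubated with compounds for 15 min at room temperature. Nitrocefin was then added from an 800 uM solution, and hydrolysis was followed at 480 nm.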
* = called active by the depositor; ? = inconclusive; . = no result shown; + = active, no number; [ ] = dose if it differs, or a comment. Unless noted, calls come from the whole dose curve; as a rule, active = well fitted curve in the direction sought with a large enough effect; inconclusive = small, poorly fitted or top-dose-only effect, or another doubt; inactive = no such curve, though single readings can be large; an effect the other way counts as inactive or inconclusive.

SMILES | Shiga inhibitor | Cycloheximide cs | NS1 function inh | AmpC inh no detg | AmpC inh detg
CCOc1ccc(OCC)c(NC(=O)c2nnn(CC(=O)Nc3cc(Cl)ccc3OC)c2N)c1 | . | . | . | . | -5.2%
O=C(Nc1ccccc1)/C(=C/c1cccnc1)NC(=O)c1ccccc1 | -15.2 | -3.6 | 8.5% | -11.0% | -1.8%
Cc1ccc(-n2c(CCc3nc4ccccc4[nH]3)n[nH]c2=S)cc1 | -7.7 | -2.5 | 0.3% | -3.6% | 2.3%
O=C(COC(=O)c1ccc(Cl)nc1)c1ccc2c(c1)OCCO2 | 100.0* | 44.2* | . | -33.8% | 0.8%
O=c1c(-c2cc3ccccc3o2)[n+]([O-])c2ccccc2n1OCc1ccccn1 | 101.4* | 47.7* | 3.1% | -6.2% | ?
CCn1c(=NC(=O)c2ccc(S(=O)(=O)N(C)C)cc2)sc2cccc(OC)c21 | 10.1 | 12.5 | . | -5.4% | ?
CCOc1ccc(CNCc2ccccc2Cl)cc1 | 51.3* | 31.5* | 1.6% | -26.2% | 0.7%
Cc1cccc(NC(=O)/C(C#N)=C/c2ccc(Cl)cc2)n1 | 12.5 | 1.2 | 8.7% | -21.9% | -1.1%
CCc1ccccc1NC(=S)N1N=CCC1c1ccccc1 (stereo not drawn) | 54.8 | 16.5* | -4.7% | -15.6% | 0.5%
Cc1c2ccccc2nc2c(F)c(N(C)C)c(F)c(F)c12 | 23.1 | 27.7* | -1.6% | 59.9% | ?
COC(=O)c1sccc1NC(=O)c1ccccc1 | -18.6 | 6.8 | . | -15.9% | 6.5%
C=CCNC(=S)N/N=C/c1ccc(-c2cccc([N+](=O)[O-])c2)o1 | 40.5* | 15.9* | 1.3% | -38.2% | -2.7%
C/C(Cl)=C/Cc1c(C)[nH]c2c(ccc3ccccc32)c1=O | -3.2 | 2.1 | 12.2% | -10.6% | ?
CC1=C(C(=O)Nc2ccccc2)C(c2sccc2C)n2nnnc2N1 (stereo not drawn) | -1.9 | 5.4 | 13.7% | -17.3% | 10.4%
CCC(=O)N1CCc2cc(Br)cc(S(=O)(=O)N3CCN(c4ccccn4)CC3)c21 | . | . | -4.9% | . | .
CCOc1ccc(C(=S)N2CCN(C)CC2)cc1 | 24.1 | -1.3 | . | -11.9% | -4.6%
CC(=O)Nc1ccc(/C(C)=N/NC(=O)c2ccncc2)cc1 | 39.3 | 11.7 | -0.9% | -9.7% | 4.8%
COc1ccc(CC(=O)NCc2ccco2)cc1OC | -23.0 | -7.2 | 12.6% | -2.8% | 2.7%
Cc1ccccc1OCC(=O)O/N=C(\N)c1ccncc1 | 98.6* | 44.5* | -6.2% | 7.2% | 0.5%
CC(=O)C1=C(C)OC(N)=C(C#N)C1c1cc2cc(C)c(C)cc2nc1Cl (stereo not drawn) | + | 31.2* | -7.1% | 0.316µM* | 0.7%
Nc1nc(NC(=O)c2ccco2)nn1-c1ccccc1 | 79.5* | 34.9* | -1.6% | -10.9% | -15.3%
CC(C)CCOCC(=O)Nc1cccc(C(=O)O)c1 | 120.4* | 105.1* | 0.3% | -20.8% | 1.3%
CCCN1CCN(C(=O)c2cc(COc3ccc(F)c(F)c3)on2)CC1 | 39.9* | 28.6* | 5.5% | 44.3% | ?
O=C(Nc1ccccc1N1CCN(C(=O)c2ccccc2)CC1)c1ccc([N+](=O)[O-])o1 | 26.3 | 3.0 | ? | 24.1% | -11.4%
O=C(c1cc(-c2ccc(Cl)cc2)on1)N1CCOCC1 | 110.6* | 29.2* | -1.5% | -15.2% | ?
SMILES | Shiga inhibitor | Cycloheximide cs | NS1 function inh | AmpC inh no detg | AmpC inh detg
CCC(=O)Nc1ccc(C(=O)CSc2nc3ccc(C)cc3[nH]2)cc1 | 4.1 | 19.0* | 3.5% | -42.7% | ?
Clc1cccc(NCc2cn3cccnc3n2)c1 | 18.5 | 27.0* | 1.4% | -7.7% | -0.7%
CC1Cc2ccccc2N1C(=O)COC(=O)c1c2c(nc3ccccc13)CCCCC2 (stereo not drawn) | -5.5 | 14.1* | -2.7% | -5.7% | 0.8%
Cc1ccc2nc(N(Cc3cccnc3)C(=O)c3ccco3)sc2c1 | . | . | . | . | -0.3%
Cc1ccc(O)c(C=Nc2cc(C)ccc2O)c1 | 67.2 | 14.9* | -2.3% | -34.3% | -12.8%
CCOC(=O)[C@@H]1[C@H]2COc3ccc(Br)cc3[C@H]2N2C(=O)N(c3ccc(C)cc3)C(=O)[C@]12C | -5.5 | -1.7 | 23.4% | 53.5% | 3.4%
CC(=O)c1ccc(NC(=O)CSc2ccsc2[N+](=O)[O-])cc1 | 33.7 | 28.8 | . | 4.47µM* | -18.8%
NC(=O)C1CCN(C(=O)CSCc2ccccc2Cl)CC1 | 5.5 | 15.6 | -0.2% | 8.0% | -14.5%
O=C(NCc1ccccc1)c1ccc(NC(=O)c2nsc3ccccc23)cc1 | . | . | . | . | -8.1%
NC[C@@H](Cc1ccccc1)P(=O)(O)O | . | . | 1.4% | . | .
COc1ccc(OC)c(NC(=O)c2c(NCc3ccc(OC)c(OC)c3)sc3c2CCC(C)C3)c1 (stereo not drawn) | . | . | . | . | 4.6%
CCOC(=O)CSc1ncnc2c1cnn2-c1ccccc1 | 31.4 | -3.4 | -13.4% | -8.7% | ?
Cc1cc2ccccn2c1C(=O)c1ccc([N+](=O)[O-])o1 | 22.6 | 34.0* | . | -12.6%[11.4 µM] | -9.9%
O=C(CSC1CCCCC1)Nc1ccccc1Br | 90.1* | 12.6* | 2.9% | -0.5% | 0.1%
O=C1NC(=S)S/C1=C\C=C\c1ccc([N+](=O)[O-])o1 | 92.2* | 80.1* | -104.7% | 11.2µM* | -8.1%
CCn1nnc2sc3c(c2c1=O)CCC(C)C3 (stereo not drawn) | 24.8 | 38.0* | -51.9% | -6.8% | -0.9%
COc1ccc(N=C2NC(=O)/C(=C/c3ccco3)S2)cc1 | 36.3 | 35.6* | -3.7% | 11.2µM* | 1.6%
O=C(CCCc1nc(-c2ccccc2Cl)no1)NC1CCCCC1 | -3.2 | -2.5 | ? | 10.8% | -0.6%
O=C(/C=C/c1ccc(-c2ccc(F)cc2)o1)N1CCCC1 | 63.5* | 39.2* | . | 78.7% | 1.7%
CCOc1cc(C2Nc3ccccc3C(=O)N2c2ccccc2OC)ccc1O (stereo not drawn) | -19.5 | -1.5 | 0.4% | -20.6% | -7.1%
Cc1ccnc(NC(=O)CNC(=O)c2ccc3ccccc3c2)c1 | . | . | . | -32.1% | -7.7%
N/C(Cc1nc2ccccc2s1)=N\O | 108.2* | 30.6* | -0.2% | -16.5% | -11.1%
CC(=O)Cn1nnc2sc3c(c2c1=O)CCC(C(C)(C)C)C3 (stereo not drawn) | 88.0* | 66.4* | . | 139.0% | -9.1%
CCOC(=O)c1ccc(NC(=S)NCc2cccnc2)cc1 | 16.4 | 12.8* | -0.5% | -9.9% | 3.4%
COc1ccc(NC(=O)c2sc3nc(C)cc(C)c3c2N)cc1 | 43.3* | 34.3* | 15.1% | -9.0% | -7.4%
SMILES | Shiga inhibitor | Cycloheximide cs | NS1 function inh | AmpC inh no detg | AmpC inh detg
CCOC(=O)c1c(C)oc2c1c(C(c1cccnc1)N1CCN(C)CC1)c(O)c1ccccc12 (stereo not drawn) | 155.8* | 52.7* | -69.6% | -9.5% | ?
CNC(=O)CO/N=C/c1ccc(N(C)C)cc1 | 28.9* | 21.6* | . | 1.7%[11.4 µM] | ?
COc1ccc(NC(=O)NC2COc3ccccc3C2)c(OC)c1 (stereo not drawn) | . | . | . | . | -2.8%
CCOC(=O)c1sc2cccc(Cl)c2c1N | 13.6 | 2.6 | -3.9% | -20.4% | ?
COc1cc(SC)ccc1C(=O)Nc1ccccn1 | 45.7 | 33.9* | -76.1% | 7.8% | 2.2%
CCC1(C)N=C(c2ccc3c(c2)OCO3)CC(c2ccccc2O)N1 (stereo not drawn) | 65.9* | 44.3* | -5.1% | -44.3% | ?

Compound activity from PubChem BioAssay.
